From PubChem BioAssay (NCATS)
Records with an inconclusive call do not appear. The source made the active and inactive calls. Unless noted, calls follow the shape of the dose curve; as a rule, active = well fitted curve in the direction sought with a large enough effect; inconclusive = small, poorly fitted or top-dose-only effect, or another doubt; inactive = no such curve, though single readings can be large; an effect the other way counts as inactive or inconclusive.

Experiments:
[1] = Cellular Toxicity (caspase-3) H-4-II-E (AID 663); details: Potency: caspase-3 activation
Procedure, shortened: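 Rat hepatoma H-4-II-E cells (1500/well) plated 5 hr, then exposed to compound titrations for 16 hr at 37 °C. Caspase-Glo 3/7 luminescence read after 20 min at RT; data normalized to DMSO and 100 uM tamoxifen, AC50 from Hill fits.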

[2] = Cellular Toxicity (caspase-3) Hek293 (AID 664); details: HEK293 caspase-3 activation, DMSO = 0%, 100 µM tamoxifen = 100%; at 92.2 µM (top of the series);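 also: cells exposed to compound for 16 h at 37 °C before readout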
Procedure, shortened: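 HEK293 cells were exposed to compounds in complete medium for 16 hr at 37 °C, then caspase-3/7 activity was read by Caspase-Glo 3/7 luminescence after 20 min at room temperature. Data normalized to DMSO and 100 uM tamoxifen; AC50 from Hill fits.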

[3] = Cellular Toxicity (caspase-3) N2a (AID 665);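 also: compound exposure lasted 16 h at 37 °C before readout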
Procedure, shortened: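 Mouse N2a neuroblastoma cells (1500/well) were treated with compounds for 16 h at 37 °C, then caspase-3/7 activity was read by Caspase-Glo luminescence after 1 h at room temperature. Data were normalized to DMSO and 10 uM staurosporine; AC50 from Hill fits.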

[4] = Cellular Toxicity (caspase-3) Renal Proximal Tubule (AID 667); details: Potency: caspase-3 activation;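 also: cells exposed to compound for 16 hours at 37 °C before detection; 0% = DMSO basal and 100% = 10 µM staurosporine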
Procedure, shortened: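 Caspase-Glo 3/7 read-out, rat primary kidney proximal tubule cells. Compound exposure 16 h, 37 °C; detection after 1 h at RT. Activity scaled to DMSO and 10 uM staurosporine.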

[5] = MultiTox-Fluor Cytotoxicity Assay - LYMP1-001 - Dead Cells (AID 946);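 also: 0% = DMSO and 100% = tetraoctylammonium bromide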
Procedure, shortened: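 In this qHTS, 15 uM tetraoctylammonium bromide defined 100% and DMSO defined basal activity. Lymphoblastoid cells (LYMP1-001, 2500 per well) received compound for 16 hr at 37 C before a fluorogenic dead-cell substrate readout at 485/520 nm.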

[6] = MultiTox-Fluor Cytotoxicity Assay - LYMP1-001 - Live Cells (AID 947);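 also: 0% = DMSO only and full inhibition = tetraoctylammonium bromide control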
[7] = Cell Viability - LYMP1-002 - Assay at 16 hr (AID 948);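 also: 0% = DMSO alone and full effect = 92 µM tetraoctylammonium bromide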
Procedure, shortened: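 In this qHTS, lymphoblastoid LYMP1-002 cells (human) receive compounds for 16 hr at 37 C. Viability is taken from CellTiter-Glo ATP luminescence, and AC50 derives from standard Hill fits.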

[8] = MultiTox-Fluor Cytotoxicity Assay - LYMP1-002 - Live Cells (AID 955); also: % is scaled to controls: 0 for no effect and ±100 for the full control effect
Procedure, shortened: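 Human lymphoblastoid LYMP1-002 cells, 2500/well in complete medium, rested 5 hr at 37 C, then exposed to compounds for 16 hr at 37 C. Live-cell protease cleavage of GF-AFC read by fluorescence (Ex/Em 405/510) after 60 min at room temperature; AC50 from Hill fits.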

[9] = MultiTox-Fluor Cytotoxicity Assay - LYMP1-003 - Dead Cells (AID 961);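 also: 0% = DMSO and 100% = tetraoctylammonium bromide; nearly all actives have a fitted effect of over 70% in size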
Procedure, shortened: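 Acute toxicity is scored as increased dead-cell protease activity in human lymphoblastoid LYMP1-003 cells after 16 h compound exposure in complete culture medium. Activity is normalized to DMSO basal and 15 uM tetraoctylammonium bromide as full response.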

[10] = MultiTox-Fluor Cytotoxicity Assay - LYMP1-003 - Live Cells (AID 962);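 also: 0% = DMSO only and full loss = 92 µM tetraoctylammonium bromide; cytotoxic hits lower the live-cell protease signal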
Procedure, shortened: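 LYMP1-003 human lymphoblastoid cells (2500/well) in complete medium were preincubated 5 hr at 37 C, then exposed to compounds for 16 hr at 37 C. Live-cell protease cleavage of GF-AFC read by fluorescence (Ex/Em 405/510); AC50 from Hill fits.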

[11] = Cell Viability - LYMP1-003 - Assay at 24 hr (AID 963);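 also: plate controls were DMSO only for no effect and tetraoctylammonium bromide positive control for full effect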
Procedure, shortened: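 Human lymphoblastoid LYMP1-003 cells (2500/well) were rested 5 hr at 37 C, then exposed to compounds in complete medium for 24 hr at 37 C. Cellular ATP was quantified by CellTiter-Glo luminescence, and AC50 values came from Hill fits of concentration-response data.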

[12] = Cell Viability - LYMP1-003 - Assay at 40 hr (AID 964); also: % is scaled to controls: 0 for no effect and ±100 for the full control effect; nearly all actives have a fitted effect of over 60% in size
Procedure, shortened: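 Human lymphoblastoid LYMP1-003 cells, 2500/well in complete medium, rested 5 hr at 37 C, then exposed to compounds for 40 hr at 37 C. Viability read as intracellular ATP by CellTiter-Glo luminescence; AC50 from Hill fits of concentration-response data.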

[13] = Cell Viability - LYMP2-004 (AID 966);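 also: plate controls were DMSO only for no effect and tetraoctylammonium bromide control for full effect; nearly all actives have a fitted effect of over 65% in size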
Procedure, shortened: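 Human lymphoblastoid cells (2500/well) in complete medium were treated with compounds for 24 hr at 37 C, then intracellular ATP was measured by CellTiter-Glo luminescence. AC50 values came from Hill-equation fits of concentration-response data.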

[14] = Cell Viability - LYMP2-005 (AID 967);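 also: plate controls were DMSO only for no effect and 92 µM tetraoctylammonium bromide control for full effect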
Procedure, shortened: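 Luciferase-based ATP quantitation served as the viability measure in human lymphoblastoid LYMP2-005 cells exposed to test compounds for 24 h at 37 C in complete culture medium. Potency (AC50) was obtained by fitting concentration-response curves with the Hill equation.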

[15] = Cell Viability - LYMP2-009 (AID 968);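 also: 0% = DMSO alone and the full-kill end = tetraoctylammonium bromide at 92 µM; nearly all actives have a fitted effect of over 55% in size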
[16] = Cell Viability - LYMP2-011 (AID 969);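 also: 0% = DMSO only and full inhibition = 92 µM tetraoctylammonium bromide; nearly all actives have a fitted effect of over 60% in size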
Procedure, shortened: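 Human lymphoblastoid cells (2500/well) were plated in complete medium, preincubated 5 hr at 37 C, then exposed to compounds for 24 hr at 37 C. Intracellular ATP was read by CellTiter-Glo luminescence, and AC50 came from Hill-equation concentration-response fits.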

[17] = qHTS assay for small molecule antagonists of the retinoid-related orphan receptor gamma (ROR-gamma) signaling pathway - cell viability counter screen (AID 720652; active = well fitted curve in the direction sought with a large enough effect in the repeat runs; an effect the other way counts as inactive or inconclusive;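 also: CHO reporter cells with doxycycline-induced ROR-gamma expression; compound exposure lasted 16 hr before ATP read; % is scaled to controls: 0 for no effect and ±100 for the full control effect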)
Procedure, shortened: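 Counter screen in CHO cells carrying TET-inducible ROR-gamma and an ROR response element-luciferase reporter; cells plated 5 hr, compound pinned, doxycycline added, then 16 hr at 37 C. Viability read as intracellular ATP by CellTiter-Glo luminescence.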

[18] = qHTS assay for small molecule agonists of the antioxidant response element (ARE) signaling pathway measured by Nrf2-dependant transcriptional activity - cell viability counter screen (AID 720653; active = well fitted curve in the direction sought with a large enough effect in the repeat runs; an effect the other way counts as inactive or inconclusive; also: % is scaled to controls: 0 for no effect and ±100 for the full control effect); details: ARE-bla HepG2 viability, CellTiter-Glo ATP luminescence, 16 h; max response: stronger effect = lower value
Procedure, shortened: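 ARE-bla HepG2 cells treated with compounds for 16 h at 37C; this counter screen measures viability as intracellular ATP by CellTiter-Glo luminescence after 30 min at room temperature.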

[19] = qHTS assay for cell viability of HEK293 cells (AID 743288); details: ATP luminescence (CellTiter-Glo), 18 h; max response: stronger effect = lower value; also: % is scaled to controls: 0 for no effect and ±100 for the full control effect; nearly all actives have a fitted effect of over 50% in size
Procedure, shortened: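 Luminescent ATP quantitation served as the viability read-out. Cells (parental HEK293, 2,000/well) received compounds after at least 5 h at 37 C and were exposed for 18 h before a 30 min room-temperature reagent step.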

[20] = qHTS assay for cell viability of the p53RE-bla HCT-116 cell line (AID 743292); also: % is scaled to controls: 0 for no effect and ±100 for the full control effect; nearly all actives have a fitted effect of over 55% in size
Procedure, shortened: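 In this qHTS counter-screen, metabolically competent p53RE-bla HCT-116 cells were counted via their ATP content. Compounds were applied for 16 h at 37 C and luciferase-coupled luminescence was measured.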

O=C(O)c1cc(N=Nc2ccc([N+](=O)[O-])cc2)ccc1O
inactive: Potency [1] | caspase-3 activation [2] -10.9% | outcome [3] | Potency [4] | Potency [5] | Potency [6] | Potency [7] | outcome [8] | Potency [9] | Potency [10] | Potency [11] | Potency [12] | Potency [13] | Potency [14] | Potency [15] | Potency [16] | Potency [17] | max response [18] -5.1% | max response [19] 6.02% | Potency [20]
